Assay results taken from the supplement of paper PMC7411054.

Columns and labels:
Test in all cases: phenotypically active (imaging signature differs from DMSO and reproducible) at any of 0.3-9 uM (binary (1 = active, 0 = inactive)); higher = active
Details in all cases: treatment time: 24 h
A549-ACTB-RAB5A = test system: A549-ACTB-RAB5A
Summary of the method: (§1)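 Two criteria together defined phenotypic activity: deviation and reproducibility. Deviation meant ≥3 of 4 wells beyond the 95th percentile of Euclidean distances in solvent control wells, and reproducibility meant a median replicate Pearson correlation above the 95th percentile of non-replicates. Wells had been treated for 24 h at 0.3, 1, 3 or 9 µM in fifteen gene-edited A549, HepG2 and WPMY1 reporter lines before live imaging.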

A549-CANX-COX4 = test system: A549-CANX-COX4
Summary of the method: as §1

A549-GM130-SQSTM1 = test system: A549-GM130-SQSTM1
Summary of the method: as §1

A549-TP53BP1-CLTA = test system: A549-TP53BP1-CLTA
Summary of the method: as §1

A549-TUBA1B-RELA = test system: A549-TUBA1B-RELA
Summary of the method: as §1

HepG2-ACTB-RAB5A = test system: HepG2-ACTB-RAB5A
Summary of the method: as §1

HepG2-CANX-COX4 = test system: HepG2-CANX-COX4
Summary of the method: as §1

HepG2-GM130-SQSTM1 = test system: HepG2-GM130-SQSTM1
Summary of the method: as §1

HepG2-TP53BP1-CLTA = test system: HepG2-TP53BP1-CLTA
Summary of the method: as §1

HepG2-TUBA1B-RELA = test system: HepG2-TUBA1B-RELA
Summary of the method: as §1

WPMY1-ACTB-RAB5A = test system: WPMY1-ACTB-RAB5A
Summary of the method: as §1

WPMY1-CANX-COX4 = test system: WPMY1-CANX-COX4
Summary of the method: as §1

WPMY1-GM130-SQSTM1 = test system: WPMY1-GM130-SQSTM1
Summary of the method: as §1

WPMY1-TP53BP1-CLTA = test system: WPMY1-TP53BP1-CLTA
Summary of the method: as §1

WPMY1-TUBA1B-RELA = test system: WPMY1-TUBA1B-RELA
Summary of the method: as §1

Measured: phenotypically active

COc1ccc(OC)c(C(O)CNC(=O)CN)c1 (stereo not given) [midodrine]
inactive: A549-ACTB-RAB5A 0 | A549-CANX-COX4 0 | A549-GM130-SQSTM1 0 | A549-TP53BP1-CLTA 0 | A549-TUBA1B-RELA 0 | HepG2-ACTB-RAB5A 0 | HepG2-CANX-COX4 0 | HepG2-GM130-SQSTM1 0 | HepG2-TP53BP1-CLTA 0 | HepG2-TUBA1B-RELA 0 | WPMY1-ACTB-RAB5A 0 | WPMY1-CANX-COX4 0 | WPMY1-GM130-SQSTM1 0 | WPMY1-TP53BP1-CLTA 0 | WPMY1-TUBA1B-RELA 0

FC(F)OC(F)C(F)(F)F (stereo not given) [desflurane]
inactive: A549-ACTB-RAB5A 0 | A549-CANX-COX4 0 | A549-GM130-SQSTM1 0 | A549-TP53BP1-CLTA 0 | A549-TUBA1B-RELA 0 | HepG2-ACTB-RAB5A 0 | HepG2-CANX-COX4 0 | HepG2-GM130-SQSTM1 0 | HepG2-TP53BP1-CLTA 0 | HepG2-TUBA1B-RELA 0 | WPMY1-ACTB-RAB5A 0 | WPMY1-CANX-COX4 0 | WPMY1-GM130-SQSTM1 0 | WPMY1-TP53BP1-CLTA 0 | WPMY1-TUBA1B-RELA 0

Nc1ncnc2c1ncn2[C@@H]1O[C@H](CO)C[C@H]1O [Cordycepin]
inactive: A549-ACTB-RAB5A 0 | A549-CANX-COX4 0 | A549-GM130-SQSTM1 0 | A549-TP53BP1-CLTA 0 | A549-TUBA1B-RELA 0 | HepG2-ACTB-RAB5A 0 | HepG2-CANX-COX4 0 | HepG2-GM130-SQSTM1 0 | HepG2-TP53BP1-CLTA 0 | HepG2-TUBA1B-RELA 0 | WPMY1-ACTB-RAB5A 0 | WPMY1-CANX-COX4 0 | WPMY1-GM130-SQSTM1 0 | WPMY1-TP53BP1-CLTA 0 | WPMY1-TUBA1B-RELA 0

N=C(N)NN=Cc1c(Cl)cccc1Cl [guanabenz]
inactive: A549-ACTB-RAB5A 0 | A549-CANX-COX4 0 | A549-GM130-SQSTM1 0 | A549-TP53BP1-CLTA 0 | A549-TUBA1B-RELA 0 | HepG2-ACTB-RAB5A 0 | HepG2-CANX-COX4 0 | HepG2-GM130-SQSTM1 0 | HepG2-TP53BP1-CLTA 0 | HepG2-TUBA1B-RELA 0 | WPMY1-ACTB-RAB5A 0 | WPMY1-CANX-COX4 0 | WPMY1-GM130-SQSTM1 0 | WPMY1-TP53BP1-CLTA 0 | WPMY1-TUBA1B-RELA 0

NCCCC(O)(P(=O)(O)O)P(=O)(O)O [alendronate]
inactive: A549-ACTB-RAB5A 0 | A549-CANX-COX4 0 | A549-GM130-SQSTM1 0 | A549-TP53BP1-CLTA 0 | A549-TUBA1B-RELA 0 | HepG2-ACTB-RAB5A 0 | HepG2-CANX-COX4 0 | HepG2-GM130-SQSTM1 0 | HepG2-TP53BP1-CLTA 0 | HepG2-TUBA1B-RELA 0 | WPMY1-ACTB-RAB5A 0 | WPMY1-CANX-COX4 0 | WPMY1-GM130-SQSTM1 0 | WPMY1-TP53BP1-CLTA 0 | WPMY1-TUBA1B-RELA 0

COc1c2occc2cc2ccc(=O)oc12 [methoxsalen]
inactive: A549-ACTB-RAB5A 0 | A549-CANX-COX4 0 | A549-GM130-SQSTM1 0 | A549-TP53BP1-CLTA 0 | A549-TUBA1B-RELA 0 | HepG2-ACTB-RAB5A 0 | HepG2-CANX-COX4 0 | HepG2-GM130-SQSTM1 0 | HepG2-TP53BP1-CLTA 0 | HepG2-TUBA1B-RELA 0 | WPMY1-ACTB-RAB5A 0 | WPMY1-CANX-COX4 0 | WPMY1-GM130-SQSTM1 0 | WPMY1-TP53BP1-CLTA 0 | WPMY1-TUBA1B-RELA 0

COc1ccc2[nH]c(S(=O)Cc3ncc(C)c(OC)c3C)nc2c1 (stereo not given) [omeprazole]
inactive: A549-ACTB-RAB5A 0 | A549-CANX-COX4 0 | A549-GM130-SQSTM1 0 | A549-TP53BP1-CLTA 0 | A549-TUBA1B-RELA 0 | HepG2-ACTB-RAB5A 0 | HepG2-CANX-COX4 0 | HepG2-GM130-SQSTM1 0 | HepG2-TP53BP1-CLTA 0 | HepG2-TUBA1B-RELA 0 | WPMY1-ACTB-RAB5A 0 | WPMY1-CANX-COX4 0 | WPMY1-GM130-SQSTM1 0 | WPMY1-TP53BP1-CLTA 0 | WPMY1-TUBA1B-RELA 0

C#C[C@]1(O)CC[C@H]2[C@@H]3CCC4=Cc5oncc5C[C@]4(C)[C@H]3CC[C@@]21C [danazol]
inactive: A549-ACTB-RAB5A 0 | A549-CANX-COX4 0 | A549-GM130-SQSTM1 0 | A549-TP53BP1-CLTA 0 | A549-TUBA1B-RELA 0 | HepG2-ACTB-RAB5A 0 | HepG2-CANX-COX4 0 | HepG2-GM130-SQSTM1 0 | HepG2-TP53BP1-CLTA 0 | HepG2-TUBA1B-RELA 0 | WPMY1-ACTB-RAB5A 0 | WPMY1-CANX-COX4 0 | WPMY1-GM130-SQSTM1 0 | WPMY1-TP53BP1-CLTA 0 | WPMY1-TUBA1B-RELA 0

Nc1ncnc2c1ncn2[C@H]1O[C@@H](C(=O)N2CCN(CC(=O)Nc3cccc4c3CNC4=O)CC2)[C@H](O)[C@@H]1O
inactive: A549-ACTB-RAB5A 0 | A549-CANX-COX4 0 | A549-GM130-SQSTM1 0 | A549-TP53BP1-CLTA 0 | A549-TUBA1B-RELA 0 | HepG2-ACTB-RAB5A 0 | HepG2-CANX-COX4 0 | HepG2-GM130-SQSTM1 0 | HepG2-TP53BP1-CLTA 0 | HepG2-TUBA1B-RELA 0 | WPMY1-ACTB-RAB5A 0 | WPMY1-CANX-COX4 0 | WPMY1-GM130-SQSTM1 0 | WPMY1-TP53BP1-CLTA 0 | WPMY1-TUBA1B-RELA 0

COc1ccc([C@@H]2CC(=O)c3c(O)cc(O)cc3O2)cc1O [Hesperetin]
inactive: A549-ACTB-RAB5A 0 | A549-CANX-COX4 0 | A549-GM130-SQSTM1 0 | A549-TP53BP1-CLTA 0 | A549-TUBA1B-RELA 0 | HepG2-ACTB-RAB5A 0 | HepG2-CANX-COX4 0 | HepG2-GM130-SQSTM1 0 | HepG2-TP53BP1-CLTA 0 | HepG2-TUBA1B-RELA 0 | WPMY1-ACTB-RAB5A 0 | WPMY1-CANX-COX4 0 | WPMY1-GM130-SQSTM1 0 | WPMY1-TP53BP1-CLTA 0 | WPMY1-TUBA1B-RELA 0

CC(C)[N+](C)(CCOC(=O)C1c2ccccc2Oc2ccccc21)C(C)C [propantheline]
inactive: A549-ACTB-RAB5A 0 | A549-CANX-COX4 0 | A549-GM130-SQSTM1 0 | A549-TP53BP1-CLTA 0 | A549-TUBA1B-RELA 0 | HepG2-ACTB-RAB5A 0 | HepG2-CANX-COX4 0 | HepG2-GM130-SQSTM1 0 | HepG2-TP53BP1-CLTA 0 | HepG2-TUBA1B-RELA 0 | WPMY1-ACTB-RAB5A 0 | WPMY1-CANX-COX4 0 | WPMY1-GM130-SQSTM1 0 | WPMY1-TP53BP1-CLTA 0 | WPMY1-TUBA1B-RELA 0

CNNCc1ccc(C(=O)NC(C)C)cc1 [procarbazine]
inactive: A549-ACTB-RAB5A 0 | A549-CANX-COX4 0 | A549-GM130-SQSTM1 0 | A549-TP53BP1-CLTA 0 | A549-TUBA1B-RELA 0 | HepG2-ACTB-RAB5A 0 | HepG2-CANX-COX4 0 | HepG2-GM130-SQSTM1 0 | HepG2-TP53BP1-CLTA 0 | HepG2-TUBA1B-RELA 0 | WPMY1-ACTB-RAB5A 0 | WPMY1-CANX-COX4 0 | WPMY1-GM130-SQSTM1 0 | WPMY1-TP53BP1-CLTA 0 | WPMY1-TUBA1B-RELA 0

CC[N+](CC)(CC)CCC(O)(c1ccccc1)C1CCCCC1 (stereo not given) [tridihexethyl]
inactive: A549-ACTB-RAB5A 0 | A549-CANX-COX4 0 | A549-GM130-SQSTM1 0 | A549-TP53BP1-CLTA 0 | A549-TUBA1B-RELA 0 | HepG2-ACTB-RAB5A 0 | HepG2-CANX-COX4 0 | HepG2-GM130-SQSTM1 0 | HepG2-TP53BP1-CLTA 0 | HepG2-TUBA1B-RELA 0 | WPMY1-ACTB-RAB5A 0 | WPMY1-CANX-COX4 0 | WPMY1-GM130-SQSTM1 0 | WPMY1-TP53BP1-CLTA 0 | WPMY1-TUBA1B-RELA 0

CCCCC1=NC2(CCCC2)C(=O)N1Cc1ccc(-c2ccccc2-c2nnn[nH]2)cc1 [irbesartan]
inactive: A549-ACTB-RAB5A 0 | A549-CANX-COX4 0 | A549-GM130-SQSTM1 0 | A549-TP53BP1-CLTA 0 | A549-TUBA1B-RELA 0 | HepG2-ACTB-RAB5A 0 | HepG2-CANX-COX4 0 | HepG2-GM130-SQSTM1 0 | HepG2-TP53BP1-CLTA 0 | HepG2-TUBA1B-RELA 0 | WPMY1-ACTB-RAB5A 0 | WPMY1-CANX-COX4 0 | WPMY1-GM130-SQSTM1 0 | WPMY1-TP53BP1-CLTA 0 | WPMY1-TUBA1B-RELA 0

Oc1cc(O)c2c(c1)O[C@H](c1ccc(O)c(O)c1)[C@@H](O)C2 [Epicatechin-(-)]
inactive: A549-ACTB-RAB5A 0 | A549-CANX-COX4 0 | A549-GM130-SQSTM1 0 | A549-TP53BP1-CLTA 0 | A549-TUBA1B-RELA 0 | HepG2-ACTB-RAB5A 0 | HepG2-CANX-COX4 0 | HepG2-GM130-SQSTM1 0 | HepG2-TP53BP1-CLTA 0 | HepG2-TUBA1B-RELA 0 | WPMY1-ACTB-RAB5A 0 | WPMY1-CANX-COX4 0 | WPMY1-GM130-SQSTM1 0 | WPMY1-TP53BP1-CLTA 0 | WPMY1-TUBA1B-RELA 0

CC1=NN(c2ccc(C(=O)O)cc2)C(=O)/C1=C\c1ccc(-c2cc(C)c(C)cc2[N+](=O)[O-])o1
inactive: A549-ACTB-RAB5A 0 | A549-CANX-COX4 0 | A549-GM130-SQSTM1 0 | A549-TP53BP1-CLTA 0 | A549-TUBA1B-RELA 0 | HepG2-ACTB-RAB5A 0 | HepG2-CANX-COX4 0 | HepG2-GM130-SQSTM1 0 | HepG2-TP53BP1-CLTA 0 | HepG2-TUBA1B-RELA 0 | WPMY1-ACTB-RAB5A 0 | WPMY1-CANX-COX4 0 | WPMY1-GM130-SQSTM1 0 | WPMY1-TP53BP1-CLTA 0 | WPMY1-TUBA1B-RELA 0
